Source: PubChem BioAssay AID1851 (National Center for Advancing Translational Sciences (NCATS), 2009)
Screen size: about 16,000 compounds; about 2,600 (16%) were called active. About 20% were inconclusive and are not listed. Calls follow the shape of the dose curve; as a rule, active = well fitted curve in the direction sought with a large enough effect; inconclusive = small, poorly fitted or top-dose-only effect, or effect the other way; inactive = no such curve, though single readings can be large or run the other way. Not all results are given here. Some compounds were tested as several samples or in several runs, with calls that do not always agree.

Biological target: Cytochrome P450 2D6 (Homo sapiens) (UniProt P10635)
Sequence (P10635 whole entry, looked up): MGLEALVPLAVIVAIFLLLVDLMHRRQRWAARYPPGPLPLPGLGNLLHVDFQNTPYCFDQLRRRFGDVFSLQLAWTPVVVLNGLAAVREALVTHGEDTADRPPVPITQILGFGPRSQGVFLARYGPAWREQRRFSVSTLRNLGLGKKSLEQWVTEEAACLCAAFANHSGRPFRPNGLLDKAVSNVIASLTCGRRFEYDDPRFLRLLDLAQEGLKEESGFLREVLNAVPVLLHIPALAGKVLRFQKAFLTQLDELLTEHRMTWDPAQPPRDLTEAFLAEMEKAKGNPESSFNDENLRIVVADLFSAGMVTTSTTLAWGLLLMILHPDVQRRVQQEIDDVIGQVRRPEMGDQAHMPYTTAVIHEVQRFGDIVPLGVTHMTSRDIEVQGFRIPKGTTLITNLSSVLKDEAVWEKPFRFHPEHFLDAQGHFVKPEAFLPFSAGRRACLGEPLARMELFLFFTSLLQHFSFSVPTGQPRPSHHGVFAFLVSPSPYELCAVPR
Assay: Cytochrome panel assay with activity outcomes
Conditions: recombinant CYP, pro-luciferin dealkylation, luminescence, p450-cyp2d6; series mostly up to 57.1 µM; activity, negative = inhibition: at the top concentration
% is scaled to controls: 0 for no effect and ±100 for the full control effect.

activity, negative = inhibition, inactive:
Cc1cccc(NC(=O)Cn2cccc2)c1 -5.49%
CCN1C(=O)[C@H]2[C@H]3[C@H](O)[C@H](O)C/C(=N/O[C@@H](C)c4cn([C@H]5COC[C@H]5O)nn4)[C@@H]3CC[C@@H]2C1=O -1.04% [at 11.4 µM]
O=c1nc(-c2ccccc2)n(-c2ccccc2)c2ncccc12 4.64%
CC(C)(C)CC(C)(C)c1ccc(OCOCCOCCO)c(Cc2cc(C(C)(C)CC(C)(C)C)cc(Cc3cc(C(C)(C)CC(C)(C)C)ccc3OCOCCOCCO)c2OCOCCOCCO)c1 -8.49% [at 25.6 µM]
Cc1ccc(S(=O)(=O)N[C@H]2COC(=O)C/C=C\[C@H](C)[C@@H](NS(=O)(=O)c3ccc(C)cc3)COC(=O)C/C=C\[C@@H]2C)cc1 8.84% [at 11.4 µM]
C/C(=N/NC(=O)c1cccs1)c1ccc(NC(=O)COc2ccc(Cl)cc2Cl)cc1 -12%
CC1CCN(C(=O)CN(C)S(=O)(=O)c2cccc3nsnc23)CC1 -2.18%
CCc1nc2c(c(SC)nn2-c2ccccc2)c(N)c1C(=O)OC -7.9%
NC(Cc1ccccc1)=NCC(=O)O 9.41% [at 11.4 µM]
CC(C)(C)c1ccc(C(=O)NC(Cc2ccccc2)C(=O)O)cc1 (centres undefined) 28.5%
Cc1ccc(-c2nc3ccccc3s2)cc1NC(=S)NC(=O)c1ccccc1 2.81%
OC[C@@H]1NC[C@@H](O)[C@@H](O)[C@H]1O 4.42%
CCCCOc1ccccc1C1CC(=O)NC2=C1C(=O)CCC2 (centres undefined) -1.31%
O=C(NC1CCCC1)c1cccnc1N1CCCCCC1 11.3%
COC(=O)N1CCC[C@@]2(CCN(C(=O)Nc3ccccc3)C2)C1 4.3%
O=C(O)[C@@H]1CCCN1Cc1ccc2c(c1)OCO2 7.95% [at 11.4 µM]
O=C(O)c1c(-c2c3ccc(=O)cc-3oc3cc(O)ccc23)cc2ccccc2c1-c1ccccc1 6.33% [at 11.4 µM]
Cc1noc(C)c1-c1cncnc1NCc1ccccc1 0.449%
NC(=O)c1ccc(C2SCC(=O)N2Cc2ccccc2)cc1 (centres undefined) 0.406%
CN1CCCN(S(=O)(=O)c2ccc3c(c2)OCCO3)CC1 -11%
Cc1cc(C)n(C(=O)c2cc3ccccc3c(=O)o2)n1 4.28%
CC(SCc1cn2cc(Cl)ccc2n1)C(=O)O (centres undefined) -19.2%
Cc1cccc(C(=O)Nc2nnc(-c3ccc(C(C)(C)C)cc3)s2)c1 7.99%
Cc1cccc(/C(N)=N/OC(=O)CCCN2C(=O)c3ccccc3C2=O)c1 -6.05%
C/C(=N\Nc1nnc(-c2ccccc2)c(-c2ccccc2)n1)c1cccc([N+](=O)[O-])c1 -29.2%
Cc1nc2ccccc2nc(C)c1=NO -17.1%
COc1cc(-c2ccc(=O)[nH]n2)ccc1OC(F)F 4.03%
C/C(CCN1CCc2nc(-c3ccccc3)c(-c3ccccc3)cc2C1)=N\OC[C@@H](O)[C@@H]1O[C@@H]2OC(C)(C)O[C@@H]2[C@H]1O 12.8% [at 11.4 µM]
CN(C)c1nc(N)c(C(=O)N=C(N)N)nc1Cl -8.15%
CC1(C)C(=O)C(c2ccccc2)=C2CN3C(=O)N(CCc4ccccc4)C(=O)C3(Cc3ccc(F)cc3)C=C21 (centres undefined) 3.53%
O=C(c1ccc2ncsc2c1)N1CCN(c2ccc(O)cc2)CC1 4.08%
C[C@@H](C(=O)Nc1ccc2ccccc2c1)[C@@H]1C[C@@]1(C)[C@@H](NS(=O)(=O)c1ccc(-c2ccccc2)cc1)c1ccccc1 3.73%
CCc1ccc(OCC(=O)NNC(=O)CSc2ncnc3sc(C)c(C)c23)cc1 1.22%
Cc1ccc(S(=O)(=O)c2cc(N3CCOCC3)nc(-c3ccccc3)n2)cc1 -14%
CCc1ccc(/C=C\C(=O)N2CCc3ccccc3C2)cc1 -12.9%
O=S(=O)(/N=C(/Nc1ccccn1)c1ccccc1)c1ccc(Cl)cc1 17.3%
Cc1cnn(CCC(=O)NNC(=S)Nc2cccc(Cl)c2)c1 -13.5%
CC(C)(N)C(=O)N[C@@H]1C(=O)N2[C@@H]1SC(C)(C)[C@H]2C(=O)O 5.23% [at 11.4 µM]
CC(=O)O[C@H]1C2=CO[C@H](C)[C@H]3[C@H]4C5=C([C@H](O)[C@H]6O[C@@H]6C5=O)[C@H](O[C@H]4C)[C@@]23C(=O)[C@H]2O[C@@H]21 17.5% [at 11.4 µM]
Cn1c(=O)c2[nH]c([C@@H]3CC(=O)C[C@H](c4nc5c([nH]4)c(=O)n(C)c(=O)n5C)N3)nc2n(C)c1=O -10.1% [at 11.4 µM]
N=C1CCC[C@@H]1C(=S)SCCC(N)=O 0.37% [at 11.4 µM]
CCOc1ccc(-c2cc(CCCC(=O)Nc3cc(OC)ccc3OC)no2)cc1 -13.6%
Nc1ncnc2c1cnn2-c1ccccc1 8.69%
Cc1ccc(C(c2nnnn2CC2CCCO2)N2CCN(C(=O)c3ccco3)CC2)cc1 (centres undefined) -15.5%
Cc1nc2cnc(N(C)C)nc2n(CCc2ccccc2)c1=O -7.01%
O=C(Nc1cccc2[nH]ncc12)c1ccc(F)cc1 -11.5%
N#Cc1ccc(CN2CC[C@@]3(CCCN(C(=O)c4cc(C(F)(F)F)cc(C(F)(F)F)c4)C3)C2)cc1 -5.62%
CCCc1nnc(NC(=O)CN2C(=O)C3C4C=CC(C4)C3C2=O)s1 (centres undefined) 13.7%
N#Cc1ccccc1-c1cncnc1NCc1cccnc1 -4.85%
CCOC(=O)c1sc(NC(=O)CSc2nc(C)cc(C)c2C#N)c(C#N)c1C -7.84%
Cc1ccc(NC(=O)/C(=C/c2cccc([N+](=O)[O-])c2)NC(=O)C2CCCCC2)c(C)c1 -22.1%
Fc1ccc2c(c1)C1C=CCC1C(c1cc3c(cc1Br)OCO3)N2 (centres undefined) -28.2%
O=C(c1cnccn1)N1CCC[C@@]2(CCN(Cc3ccncc3)C2)C1 -14.8%
O=C(Cc1c[nH]c2ccccc12)OCC(=O)c1ccccc1 -28.2%
COc1ccccc1CNC(=O)C1CC(=O)N(C2CCCC2)C1 (centres undefined) 0.967%
Oc1c(Cl)cc(C(c2cc(Cl)c(O)c(Cl)c2)C(c2cc(Cl)c(O)c(Cl)c2)c2cc(Cl)c(O)c(Cl)c2)cc1Cl -3.64% [at 11.4 µM]
C/C(=N\NC(=O)c1ccc(Br)cc1)c1ccccc1 -29.7%
COc1ccc(-n2c(=O)cnc3cnc(N4CCNCC4)nc32)cc1 4.72%
COCC(=O)N1CCC2(CC1)CN(C(=O)Nc1cccc(F)c1)C2 0.536%
Cc1cc(C)c(S(=O)(=O)N2CCCCC2)c(C)c1N(C)S(=O)(=O)c1ccccc1 -13.5%
Cc1ccc(C2C(C=Nc3c(C)n(C)n(-c4ccccc4)c3=O)=C(c3ccccc3)Oc3ccccc32)cc1 (centres undefined) 5.37%
CSc1ccc(CNc2ccccc2)cc1 -14.2%
COc1ccc(COC(=O)N/N=C(\C)CC(=O)Nc2c(C)cc(C)cc2C)cc1 -17.7%
COC(=O)C/C=C\[C@@H](C)[C@@H](CO)NS(=O)(=O)c1ccc(C)cc1 -2.05% [at 11.4 µM]
C=CC[C@@H]1C=C[C@@H](O/N=C\c2ccc(C(=O)N3[C@H](c4ccc(C)cc4)[C@@H](C)CC[C@H]3C(=O)OC)cc2)[C@@H](CO)O1 5.48% [at 11.4 µM]
O=S(=O)(c1ccccc1)c1cnn2c(C(F)(F)F)cc(-c3ccccc3)nc12 -7.85%
CCOC(=O)c1sc(=S)n(-c2cccc(C(F)(F)F)c2)c1SC 11.7%
Cn1c(=O)n(C)c2cc(/C=N/NC(=O)c3ccc(Cl)cc3Cl)ccc21 11.9%
Cc1cc(C)cc(OCC(=O)Nc2ccc3c4c(cccc24)CC3)c1 2.78%
Cc1ccc(S(=O)(=O)/C(C#N)=C/c2c(N3CC(C)OC(C)C3)nc3ccccn3c2=O)cc1 (centres undefined) -20%
COc1cc(/C=C(/NC(=O)c2ccccc2)C(=O)Nc2ccccc2)c([N+](=O)[O-])cc1OC -7.54%
COc1ccc(-n2c(C)n[nH]c2=O)cc1 15.3%
C=CCN1C(=O)CN=C1Nc1ccccc1 2.01%
N[C@@H](COP(=O)(O)O)C(=O)O 13.7%
Cc1ccc(C)c(CN2C(=O)C3CCCN3c3ccc(S(=O)(=O)N4CCOCC4)cc32)c1 (centres undefined) -30%
CC(C)[C@]1(Cl)CC[C@@H]2[C@]3(C)CCC[C@@](C)(C(=O)O)[C@H]3C[C@H](Cl)[C@@]2(Cl)[C@H]1Cl 4.09% [at 11.4 µM]
NC(N)=NC(N)=Nc1ccccc1 2.4%
NC(N)=NC(N)=Nc1ccccc1 (tested in a mixture with another compound) -8.99% [at 11.4 µM]
Cn1c(=O)cnc2cnc(Nc3ccccc3)nc21 -14.9%

AC50, 12.6 µM (active) and inactive:
O[C@H](CN1CCN(c2cccc(Cl)c2)CC1)C(c1ccccc1)c1ccccc1

AC50, active:
O=C(Nc1ccc(-n2nncc2-c2ccco2)cc1)c1ccc(F)cc1 1.12 µM
Clc1ccc(Cc2nc(-c3cccnc3)no2)cc1 1.78 µM
CN(Cc1ccco1)c1ncnc2ccc(-c3ccccc3Cl)cc12 7.94 µM
Cc1cnc(CNc2ncnc3ccc(-c4ccccc4CN(C)C)cc23)cn1 2.51 µM
c1ccc(CNc2ccnc(-c3ccoc3)n2)cc1 20 µM
Fc1ccc(SCCc2ccncc2)cc1 5.01 µM
CSc1ccc(NC(=O)NCCN2CCc3ccccc3C2)cc1 5.01 µM
Cn1c(-c2ccccc2)cnc1N 11.2 µM
CCCOc1ccc(Cn2c(C)nc([N+](=O)[O-])c2SCC(O)COC)cc1[N+](=O)[O-] (centres undefined) 12.6 µM
CSc1ccc(CNc2ccc(C)c(C)c2)cc1 11.2 µM
Cc1ccc2ccccc2c1CSc1nc(N)nc2c1ncn2CC(C)C 3.98 µM
CCOC(=O)c1ccc(S(=O)(=O)Nc2ccc3cn[nH]c3c2)cc1 12.6 µM
CCC/C=C(\CCC)C(NS(=O)(=O)c1ccc(Cl)cc1)c1ccccc1 (centres undefined) 20 µM
CN1CCc2c(c3ccccc3n2Cc2ccccc2)C1 3.16 µM
O=C1Cc2c([nH]c3ccc(Br)cc23)-c2ccccc2N1 0.398 µM
CN(Cc1ccco1)c1cc(-c2ccc3c(c2)OCO3)ncn1 12.6 µM
O=C(c1cccc(F)c1)N1CCC2(CC1)CN(Cc1ccccc1)C2 5.01 µM
COC(=O)N1CCC2(CCCN(C(c3ccccc3)c3ccccc3)C2)CC1 10 µM
Cc1onc(-c2c(Cl)cccc2Cl)c1C(=O)Nc1ccc2c(c1)OCO2 7.08 µM
